CendR NRP1 mod: NRP-1/CendR interaction modulation; AID 602438; 360,000 compounds, 0.85% hits; FAM-RPARPAR peptide binding to NRP-1, fluorescence polarization; inhibition, % at 25 µM; O14786;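 active = inhibition or corrected inhibition above about 18%, plus a signal ratio from 0.5 to 1.5, limit read from the data, passing the limit was not always enough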
Target sequence (O14786 whole entry, looked up): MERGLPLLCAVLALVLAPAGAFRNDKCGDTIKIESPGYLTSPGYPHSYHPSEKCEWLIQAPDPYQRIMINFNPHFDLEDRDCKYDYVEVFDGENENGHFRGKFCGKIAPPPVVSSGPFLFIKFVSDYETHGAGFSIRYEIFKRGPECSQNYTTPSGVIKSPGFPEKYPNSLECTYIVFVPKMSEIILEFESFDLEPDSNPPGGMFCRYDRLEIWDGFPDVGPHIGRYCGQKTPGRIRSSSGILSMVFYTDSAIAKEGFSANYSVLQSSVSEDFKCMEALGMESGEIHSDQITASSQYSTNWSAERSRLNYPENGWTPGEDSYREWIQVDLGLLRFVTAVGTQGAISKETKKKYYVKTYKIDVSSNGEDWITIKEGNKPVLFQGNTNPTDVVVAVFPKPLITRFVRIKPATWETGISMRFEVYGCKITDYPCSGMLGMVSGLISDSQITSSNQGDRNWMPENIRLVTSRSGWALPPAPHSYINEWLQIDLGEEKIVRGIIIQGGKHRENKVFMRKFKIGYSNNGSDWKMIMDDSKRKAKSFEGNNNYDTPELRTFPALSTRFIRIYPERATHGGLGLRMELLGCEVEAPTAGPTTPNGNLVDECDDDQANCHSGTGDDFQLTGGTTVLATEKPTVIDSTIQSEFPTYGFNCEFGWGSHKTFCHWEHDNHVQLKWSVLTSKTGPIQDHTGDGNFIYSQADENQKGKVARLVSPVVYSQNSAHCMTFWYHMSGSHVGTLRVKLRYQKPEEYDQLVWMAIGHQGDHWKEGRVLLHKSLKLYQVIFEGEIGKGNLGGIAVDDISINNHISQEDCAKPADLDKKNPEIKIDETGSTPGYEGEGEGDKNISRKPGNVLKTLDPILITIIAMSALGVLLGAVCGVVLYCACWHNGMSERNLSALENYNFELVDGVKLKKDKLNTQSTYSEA
PHOSPHO1 inh: inhibitors of human PHOSPHO1 phosphatase | Q8TCT1 | recombinant PHOSPHO1, absorbance phosphatase assay | inhibition, % at 13.3 µM | 290,000 compounds, 1.1% hits; in the data active = inhibition above about 60%
HNF4A DNA FP: change in binding of human HNF4 alpha to DNA; 360,000 compounds, 0.3% hits; HNF4a-FITC DNA binding, fluorescence polarization, 1 h; activity change, % at 10 µM; P41235; in the data active = activity change above about 30%, passing the limit was not always enough
TPT1 inhibitor: inhibitors of Candida albicans tRNA 2'-phosphotransferase TPT1. inhibition, % at 5 µM. recombinant caTPT1, FP RNA substrate dephosphorylation. AID 1962. 300,000 compounds, 0.81% hits;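 active = inhibition above the mean of all tested compounds plus 3 SD, set per screening campaign, cut at about 24% in these data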
Rpn11 inh: Rpn11 (human) deubiquitinase inhibition | O00487 | AID 588493 | 360,000 compounds, 0.59% hits | human 26S proteasome, Ub4-pepOG fluorescence polarization; 20S core pre-blocked with epoxomicin | inhibition, % at 20 µM;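 active = inhibition at 20 µM, scaled to each plate's controls, above about 33%, limit read from the data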
CTSL1 counter: blocks F. hepatica cathepsin L1 in PFM18AAP counter-screen; recombinant F. hepatica cathepsin L1, Z-Leu-Arg-MCA fluorescence; inhibition, % at 5.96 µM; 300,000 compounds, 0.49% hits; AID 1906;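 active = inhibition above the mean of all tested compounds plus 3 SD, set per screening campaign, cut at about 17% in these data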
A number is an active result; - = inactive; . = not tested or not shown. Most compounds without a hit are left out; they make up all but 3.3% or so of the library.

SMILES | CendR NRP1 mod | PHOSPHO1 inh | HNF4A DNA FP | TPT1 inhibitor | Rpn11 inh | CTSL1 counter
CC(C)(C)N(NC(=O)Nc1ccc(Cl)cc1)C(=O)c1ccccc1 | 29.3 | - | - | - | - | -
CC(C)C(C)(C#N)NC(=O)COC(=O)C1CCN(S(=O)(=O)c2ccc3c(c2)OCCO3)CC1 (centres undefined) | - | . | - | . | - | .
CC1CCN(CCNC(=O)C2CCCN(S(=O)(=O)c3cccc4nonc34)C2)CC1 (centres undefined) | - | - | - | - | - | 24
CC(NC(=O)c1ccc(-c2ccccc2)cc1)C(c1ccccc1)N1CCOCC1 (centres undefined) | - | . | - | . | - | .
COc1cc(C(=O)NNC(=S)NC(=O)/C=C/c2ccccc2)cc(OC)c1OC | - | 87 | - | - | - | -
COC(=O)C1=NN(c2cccc3ccccc23)C2C(=O)N(c3ccccc3OC)C(=O)C12 (centres undefined) | - | - | - | - | - | 19
COc1ccc(CCC(=O)N2CCCC(Nc3ccc(C)c(C)c3)C2)cc1OC (centres undefined) | - | - | - | - | - | -
CCn1c(NCc2ccc3c(c2)OCO3)nc2ccccc21 | - | 65 | - | - | - | -
CCOC(=O)N1CCC(N2C(=O)c3ccccc3C2=O)CC1 | - | 99.1 | - | - | - | -
COC(=O)CSc1nnc(CNC(=O)c2cc(OC)c(OC)c(OC)c2)n1C | - | - | 28.4 | - | - | -
CC(C)C[C@H]1CN(CCCC[C@@H]2CNC(=O)C(=O)N2CC2CCCCC2)C(=O)C(=O)N1CCC1CCCCC1 | - | . | - | . | . | .
C(=Cc1c[nH]c2ccccc12)c1ccc2ccccc2n1 | - | . | 37 | . | - | .
O=C(CBr)c1ccc([N+](=O)[O-])c(CS(=O)(=O)c2ccc(Cl)cc2)c1 | - | - | - | - | - | -
Cc1ccc(COc2ccsc2C(=O)NN)cc1 | - | - | - | - | - | -
CCOC(=O)c1c(NC(=O)c2nn(C)cc2[N+](=O)[O-])sc(C)c1C | - | - | - | - | - | -
Cc1ccccc1OCC(O)Cn1c(SC(C)C)nc2c1c(=O)[nH]c(=O)n2C (centres undefined) | - | 91.4 | - | - | - | -
Cc1ccccc1C(=O)Nc1sc(C)c(C)c1C(=O)c1ccccc1 | - | - | - | - | - | -
COCc1cccc(-c2csc(C(C)(O)c3ccccc3)n2)c1 (centres undefined) | 41 | . | - | . | - | .
Cn1cccc1/C=C1\Cc2ccccc2C1=O | - | - | - | - | - | -
Cc1nc(-c2ccc(C(=O)Nc3cccc(Br)c3)cc2)cs1 | - | - | - | - | - | -
Cc1[nH]n(C(C)(C)C)c(=O)c1Sc1ccc(Cl)cc1 | - | 74 | - | - | - | -
CC(C)CC(=O)Nc1ccccc1-c1nnn(CC(=O)N2CCc3ccccc3C2)n1 | - | - | - | - | - | -
CCC(=S)/C=C1\Sc2ccccc2N1CCCS(=O)(=O)O | - | 64.4 | - | - | - | -
C[C@@H]1COc2cc(N(C)CCO)ccc2S(=O)(=O)N1 | - | . | - | . | . | .
CN(C)S(=O)(=O)c1cccc(COC(=O)C2=COCCO2)c1 | - | - | - | - | - | -
SMILES | CendR NRP1 mod | PHOSPHO1 inh | HNF4A DNA FP | TPT1 inhibitor | Rpn11 inh | CTSL1 counter
Cc1ccc2c(C)c(C(=O)NCC3CCOCC3)oc2c1C | - | . | - | . | - | .
CCOC(=O)[C@H]1[C@H]2COc3ccccc3[C@@H]2N2C(=O)c3ccccc3NC(=O)[C@@]12C | - | . | - | - | - | -
Cc1cc(Cl)c(S(=O)(=O)Nc2ccc3c(c2)OCCO3)cc1OCC(=O)NC1CCCCC1 | - | - | - | - | - | -
COc1ccc2c(c1)c(C(=O)CN1CCC3(CC1)OCCO3)c(C)n2C | - | 97 | - | - | - | -
COc1ccc(C)cc1NC(=O)C(OC(=O)CNC(=O)c1ccc(Br)cc1)c1ccccc1 (centres undefined) | - | - | - | - | - | 17.6
COc1cnn(-c2ccccc2)c(=O)c1SCc1ccc(Cl)c(Cl)c1 | - | 87.9 | - | - | - | -
Cc1ccccc1/C=C/c1nc2ccccc2c(=O)n1CCc1ccccc1 | 40 | - | - | - | - | -
CCOc1ccc(/C=C2/Sc3ccc(C(=O)NCC4CCCO4)cc3N(C)C2=O)cc1OC (centres undefined) | 27 | - | - | - | - | -
COc1ccc(NC(=O)C2C(=O)NC3(C)CC2c2ccccc2O3)cc1 (centres undefined) | 33 | - | - | - | - | -
N/C(Cn1cncn1)=N\NC(=O)C(=O)Nc1cccc(C(F)(F)F)c1 | - | 60.0 | - | - | - | -

Screening results deposited in PubChem BioAssay by several laboratories.
